{
  "source": "PubChem BioAssay (NCI)",
  "note": "About 83,000 compounds went through this panel and 20% of them were active in at least one assay; those are over-represented in the sample as a whole.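 Values shown are percent growth following 48 h exposure of cells in 96-well plates to a single concentration of compound; below 10 was considered active.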 A number with no mark means an inactive call. Active and inactive are the calls of the source.",
  "data": [
    {"tested_on": "MDA-MB-468 breast", "experiment": "NCI-60 one-dose screen, 48 h (100 = growth as untreated, 0 = no growth, -100 = all killed)", "conditions": "10 µM unless noted", "values": [
      {"smiles": "c1cc2cccc3c4cccc5cccc(c(c1)c23)c54", "growth": "101%"},
      {"smiles": "C=C(C)[C@H]1CC/C(C)=C/CC[C@]2(C)O[C@H]2CC/C(C=O)=C\\C1O", "note": "(stereo partly specified)", "growth": "126%"},
      {"smiles": "Cc1cc(C)cc(CCCCCCCCCCCCCCCCCC(=O)O)c1", "growth": "106%"},
      {"smiles": "COc1ccc(-c2nc(N/N=C/c3ccco3)nc(N3CCOCC3)c2C#N)cc1", "growth": "36%"},
      {"smiles": "Cc1[nH]c(C(=O)Nc2cccc(OC3CCNCC3)c2)c(Cl)c1Cl", "growth": "40.9%"},
      {"smiles": "O=C(CSc1nnc2sc(Nc3cccc(Cl)c3)nn12)c1ccc(F)cc1", "growth": "89.5%"},
      {"smiles": "CCn1c(SCC(=O)Nc2cc(C(F)(F)F)ccc2Cl)nc2ccccc2c1=O", "growth": "50.3%"},
      {"smiles": "COc1ccc(C2=C/C(=C\\c3ccc(Cl)cc3)C(=O)NN2C(=S)NN)cc1", "growth": "82.7%"},
      {"smiles": "S=C(Nc1ccc(C2=NCCN2)cc1)Nc1ccc(C2=NCCN2)cc1", "growth": "67.6%"},
      {"smiles": "COc1ccc(Br)cc1NC(=O)Nc1cccc2c1ccn2Cc1ccnc(N)c1", "growth": "-14.4% (active)"},
      {"smiles": "CN(C)CCOC(=O)Nc1nc2ccc(Sc3ccccc3)cc2[nH]1", "growth": "2.02% (active)"},
      {"smiles": "Cc1ccc(O)c(N)c1", "growth": "98.9%"},
      {"smiles": "NC(CSC(c1ccccc1)(c1ccccc1)c1ccc(Cl)cc1)C(=O)O", "note": "(stereo unspecified)", "growth": "-6.09% (active)"},
      {"smiles": "CCN(CC)c1ccc2nc3c4ccccc4c(=NC(=O)c4ccccc4-c4c5ccc(N(CC)CC)cc5[o+]c5cc(N(CC)CC)ccc45)cc-3oc2c1", "growth": "-59.2% (active)"},
      {"smiles": "CC(C)(C)CC(C)(C)Nc1c(-c2c(O)c3ccccc3oc2=O)nc2c(Cl)cc(C(F)(F)F)cn12", "growth": "92.2%"},
      {"smiles": "OCC1C2C=CC(C2)C1CO", "note": "(stereo unspecified)", "growth": "98.4%"},
      {"smiles": "O=C(CN1CCN(c2cc3c(cc2F)c(=O)c(C(=O)N/N=C/c2ccccc2O)cn3C2CC2)CC1)N/N=C\\c1ccccc1O", "growth": "-4.47% (active)"},
      {"smiles": "O=[N+]([O-])c1ccc(N=Nc2ccc(O)c3ccccc23)cc1", "growth": "26.7%"},
      {"smiles": "CSc1nc(NCCO)c(C#N)c(-c2cccc([N+](=O)[O-])c2)n1", "growth": "105%"},
      {"smiles": "COc1ccc(-c2cc(/C=C3\\C(=O)Nc4cc(Cl)ccc43)[nH]n2)cc1OC", "growth": "65.5%"},
      {"smiles": "CC(C)c1[nH]nc2c(NCc3ccc(-c4ccccn4)cc3)nc(SCCN(C)C)nc12", "growth": "-50.1% (active)"},
      {"smiles": "CC1SC(c2cccc(Oc3ccccc3)c2)N(CCc2cccs2)C1=O", "note": "(stereo unspecified)", "growth": "-45.5% (active)"},
      {"smiles": "CCOC(=O)C1=C(C)NC(C)=C(C(=O)OCC)C1c1cc(Br)c(O)c(OC)c1", "growth": "20.4%"},
      {"smiles": "CC(C)(C)OC(=O)Nc1ccc(-c2cccc(Oc3ccc4nnc(Cl)n4n3)c2)cc1", "growth": "61.9%"},
      {"smiles": "CC(C)(C)c1ccc(C(=O)Nc2sc3c(c2C#N)CCC(=O)C3)cc1", "growth": "2.73% (active)"},
      {"smiles": "CCCCCC(=O)Oc1ccc(/C(=C(\\C)c2ccccc2)c2ccc(OCCN3CCCCC3)cc2)cc1", "growth": "75.7%"}
    ]}
  ]
}
